Compound activity as filed in PubChem.
HT1080NT lethal: qHTS for induction of synthetic lethality in tumor cells producing 2HG: qHTS for the HT-1080-NT fibrosarcoma cell line. HT-1080-NT fibrosarcoma viability, CellTiter-Glo ATP luminescence, 48 h. Potency, µM (titrated, usually from 46.1 µM), inactives show top-dose activity, negative = less viability, hits mostly cytotoxic. actives 1.6% (n = 360,000);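 further: NT is the 2HG producing partner of a matched IDH1 knockdown line; potency means the concentration at half of the fitted maximal effect; 0% = DMSO-treated cells and -100% = media-only wells without cells; nearly all actives have a fitted effect of over 55% in size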
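Viability by CellTiter-Glo luminescence after 48 h compound exposure at 37C of HT-1080-NT cells (750/well, RPMI, 5% FBS). % activity scaled between DMSO wells and medium-only wells, then curve-fitted and categorized by curve class.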
HT1080 IDH1KD tx: qHTS for induction of synthetic lethality in tumor cells producing 2HG: qHTS for the HT-1080-IDH1KD cell line | HT-1080 IDH1 knockdown viability, ATP luminescence, 48 h | Potency, µM (titrated, usually from 46.1 µM), without a hit: top-dose activity, negative = toxicity, most hits filed as cytotoxic | actives 2% (n = 360,000) | AID 686971, 2013;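 further: potency means the concentration at half of the fitted maximal effect; 0% = DMSO wells and -100% = cell-free medium wells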
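Assay cells: HT-1080 with IDH1 knockdown, 750 per well, RPMI/5% FBS. Exposure: 48 h at 37 °C following 2 h pre-incubation. Read: CellTiter-Glo luminescence; fitted concentration-response, curve class assigned.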
IL1B secr inh: qHTS for Inhibitors of Inflammasome Signaling: IL-1-beta AlphaLISA Primary Screen; THP-1 LPS/ATP IL-1B secretion, AlphaLISA, 16 h; active compounds read low; activity change, % at 57.5 µM; AID 743279, 2014; actives 4.7% (n = 360,000); in the data active means activity change below about -50%; inconclusive means mostly about -30% to -49%; further: on the % scale 0 is the no-effect control and ±100 the full control effect
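Secreted IL-1B measured by AlphaLISA bead assay after 16 h compound exposure of THP-1 cells; compounds (final up to 57.5 uM) added 1 h before LPS (250 ng/mL) and ATP (1.25 mM) stimulation; lower signal means less secretion.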
TGFb inhibitor: qHTS for Inhibitors of TGF-b; actives 1.2% (n = 410,000); AID 588855, 2011; Potency, µM (top dose mostly 46.1 µM), inactives show at the top dose activity, negative = inhibition, actives largely listed as inhibitors; HepG2 CAGA-GFP TGF-b/SMAD3 reporter, GFP fluorescence, 18 h; TGF-beta stimulated, 500 pg/mL final; further: potency means the concentration at half of the fitted maximal effect; on the % scale 0 is the no-effect control and ±100 the full control effect; nearly all actives have a fitted effect of over 65% in size
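First, reporter cells (HEPG2 CAGA-GFP) rested 2 h at 37 degrees C. Next, compounds were pinned in and TGF-beta added to 500 pg/mL final. After 18 h, GFP was imaged per cell and summed per well.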
HepG2 viability: qHTS for Inhibitors of TGF-b: Cytotox Counterscreen; HepG2 CAGA-GFP viability, ATP luminescence, 18 h; actives 0.76% (n = 410,000); AID 588856, 2011; Potency, µM (doses to about 46.1 µM), without a hit: at the top dose activity change, negative = cytotoxicity, actives largely listed as cytotoxic; further: potency means the concentration at half of the fitted maximal effect
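HepG2 CAGA-GFP cells (1000/well, DMEM with 1% FBS) received compound, then TGF-beta at 500 pg/mL final, and were incubated 18 hours at 37 degrees C. Viability was read by CellTiter-Glo luminescence. Media-only wells were set as complete cell-killing and DMSO as no toxicity.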
Giardia killer: Small Molecules that selectively kill Giardia lamblia: qHTS; Giardia lamblia trophozoite viability; activity change, % at 7.66 µM, hits read low; actives 0.15% (n = 340,000); AID 540267, 2011; in the data active means activity change below about -80%; inconclusive means between about -30% and that limit;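 further: parasites exposed to compound for two days anaerobically before the ATP read; on the % scale 0 is the no-effect control and ±100 the full control effect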
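Each well holds 100 Giardia trophozoites and compound. After two days (48 hrs) at 37 deg C in anaerobic conditions, ATP is quantified by luminescence.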
An asterisk follows results filed as active; i = inactive; ? = inconclusive; · = not tested or not shown; [ ] = another dose, or the depositor's remark. Most compounds without a hit are left out; they make up all but 6.5% or so of the library. Unless noted, the call rests on the fitted dose curve; in most records, active means well fitted curve in the direction sought with a large enough effect; inconclusive means small, poorly fitted or top-dose-only effect, or another doubt; inactive means no such curve, though single readings can be large; an effect the other way counts as inactive or inconclusive.

SMILES	HT1080NT lethal	HT1080 IDH1KD tx	IL1B secr inh	TGFb inhibitor	HepG2 viability	Giardia killer
CCOP(=O)(OCC)c1nc(-c2ccc(Br)cc2)oc1N1CCCCC1	11%	10%	-14	?	-34%	-18
CC12CN3CC(C)(CN(C1)C3c1cccs1)C2=O (centres undefined)	10%	25%	2	-1%	4%	4
CC(C)CCOP(=O)(c1ccc(N(C)C)cc1)C(O)c1ccc(C(C)C)cc1 (centres undefined)	-27%	-11%	-58*	?	-113%	8
CN1CCN(c2ncnc3ccc(Br)cc23)CC1	-1%	1%	6	0%	-20%	12
C=C1C(=O)O[C@@H]2C[C@@H](C)[C@@H]3C=CC(=O)[C@@]3(C)[C@@H](OC(=O)CC(=O)O[C@H]3[C@@H]4C(=C)C(=O)O[C@@H]4C[C@@H](C)[C@@H]4C=CC(=O)[C@]43C)[C@H]12	?	0.23µM*	0	0.25µM*	0.56µM*	-11
O=c1c2ccccc2nc(-c2ccccc2)n1-c1ccccc1O	-17%	-18%	45	-4%	1%	-22
CN(C)C(=O)Oc1ccc(Cl)c2ccccc12	2%	-1%	-18	11%	3%	6
COCCNC(=O)c1c(N)n(CCC(C)C)c2nc3ccccc3nc12	-3%	-2%	-116*	?	-77%	-2
COC(=O)C1=C(c2ccc(F)cc2OCc2ccccc2)C[C@@H]2CC[C@H]1N2C(=O)N1CCC(O)(c2ccc(Cl)cc2)CC1	-8%	-13%	-53*	-25%	-19%	9
Cc1ccc(N)c(N)c1	-18%	0%	?	1%	-30%	?
Cc1ccc2c(c1)C1CN(C)CCC1N2C(=O)c1cn(-c2ccccc2)nc1-c1ccccc1 (centres undefined)	·	21µM*	?	?	-44%	6
COc1cc(/C=C/[N+](=O)[O-])ccc1OC(=O)c1cccnc1	-4%	-3%	?	-3%	6%	4
CCCCCC1(C(C)C)C(=O)NC(=S)NC1=O	12%	8%	44	6%	21%	-4
Cc1cc(N2CCCC2)ccc1C=C(C#N)C#N	-1%	6%	17	4%	-21%	9
CN(C)C(=O)Oc1ccc(Br)cc1C(=O)Nc1ccc(F)c(Cl)c1	?	?	-59*	?	-35%	16
CCOC(=O)Cn1cc(C=C2C(=O)N(C)C(=O)N(C)C2=O)c2ccccc21	7%	6%	0	7.1µM*	-42%	-15
CC(Cc1ccccc1)NCC(=O)Nc1cc(N(C)C)nc2ccccc12 (centres undefined)	?	23µM*	·	-19%	8%	20
O=C(c1sc2ccccc2c1Cl)N1CCC2(CC1)OCCO2	0%[9.24 µM]	-27%	14	17%	-30%	-4
COc1cccc(CNCCc2c[nH]c3ccccc23)c1OC	-16%	0%	12	-2%	-1%	-7
O=C1NC(=O)N(c2ccccc2)C(=O)/C1=C/C=C/c1ccco1	18µM*	?	-100*	?	-98%	6
O=[N+]([O-])c1ccc(-c2ccccc2)c([As](=O)(O)O)c1	-29%	-26%	-18	?	-26%	-82*
NC(N)=N/N=C/c1ccc(N(c2ccccc2)c2ccccc2)cc1	?	?	-55*	13µM*	7.9µM*	16
C=CCN1C(=O)NC(=O)/C(=C/C=C/c2ccccc2)C1=O	?	21µM*	?	?	-7%	4
Cc1cccc(-c2nc(CN3C(=O)CN=C(c4ccccc4)c4ccccc43)c(C)o2)c1	·	·	·	?	-52%	·
Cc1ccc(C(C)C)cc1OCC(=O)Nc1nnc(C2CC2)s1	?	?	-5	31%	-15%	-20
SMILES	HT1080NT lethal	HT1080 IDH1KD tx	IL1B secr inh	TGFb inhibitor	HepG2 viability	Giardia killer
COc1ccc(-n2c(/C=C/c3ccc(O)c(O)c3)nc3ccccc3c2=O)cc1	-11%	-9%	?	?	-39%	15
O=C1NC(=O)N(Cc2ccc(F)cc2)C(=O)/C1=C/c1cccs1	?	?	-101*	-29%	-3%	-3
O=c1c2ccccc2nc(-c2ccccc2)n1-c1ccccc1	-4%	0%	8	?	-14%	7
COC(=O)C1=C(c2ccc(F)cc2OCc2ccccc2)C[C@@H]2CC[C@H]1N2C(=O)NCc1ccc(C)cc1	-9%	-13%	-59*	-23%	-12%	5
CCOc1ccc(CN2CCCC(C(=O)c3ccccc3OC)C2)cc1 (centres undefined)	-25%	-26%	-58*	-24%	-23%	25
Cc1cc(NC(=O)COC(=O)c2c(C)nn(Cc3ccccc3)c2C)no1	-2%	-2%	-1	?	1%	-16
O=C(Nc1c(F)cc(F)cc1F)c1cccn(Cc2ccccc2)c1=O	-3%	-11%	-7	-21%	-17%	-8
COC(=O)C1=C(c2ccccc2)C[C@@H]2CC[C@H]1N2C(=O)NCc1cccc2ccccc12	-4%	-3%	-19	-10%	-5%	4
O=Cc1cn(Cc2ccc(Br)cc2)c2ccccc12	-15%	-12%	-13	1µM*	-46%	48
CCN1CCN(c2cc(N3CCCC3)c([N+](=O)[O-])cc2F)CC1	-5%	8%	-7	0%	-26%	21
N[C@H](CO)Cc1ccccc1	-11%	29µM*	14	0%	-5%	1
Cc1ccc2cc(C=C(C#N)C#N)c(Cl)nc2c1	-1%	-12%	-96*	-8%	1%	-27
COc1ccc(N2CCN(CCCN)CC2)cc1	-15%	-14%	?	4%	-4%	6
Cc1ccc2c(c1)[C@@H]1CN(C)CC[C@@H]1N2C(=O)Nc1cccc(C(F)(F)F)c1	13µM*	?	-25	?	-92%	-9
CCCNC(=O)N1[C@H]2CC[C@@H]1C(C(=O)OC)=C(c1cc3ccccc3s1)C2	3%	2%	5	-17%	-11%	11
CN1C2CCC1CC(OC(c1ccccc1)c1ccccc1N)C2 (centres undefined)	-22%	?	-19	3%	-3%	7
